Potency, activity change, negative = inhibition and max response data for 15 compounds are collected here from PubChem BioAssay (NCATS).

“And” between values parts separate entries of the source, which are not always exact repeats. Equal entries are not always repeated. Records with an inconclusive call do not appear. The source made the active and inactive calls. Unless noted, calls come from the whole dose curve; as a rule, active = well fitted curve in the direction sought with a large enough effect; inconclusive = small, poorly fitted or top-dose-only effect, or another doubt; inactive = no such curve, though single readings can be large; an effect the other way counts as inactive or inconclusive.

Assay [1] concerns the target Cytochrome P450 3A4 (Homo sapiens) (UniProt P08684). As to the kind of experiment: qHTS Assay for Inhibitors and Substrates of Cytochrome P450 3A4 (AID 884). For activity change, negative = inhibition: % is set by controls: 0 for no effect and ±100 for the full control effect. Note: nearly all actives have a fitted effect of over 50% in size. Note: potency is the fitted concentration of half-maximal effect. The procedure, abridged: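 20 nM human CYP3A4 with 25 uM Luciferin-PPXE (at KM) in 200 mM KPO4, preincubated 10 min with compound; NADPH regeneration started a 60 min RT reaction. Luciferin detected by luminescence, normalized to 57 uM ketoconazole as full inhibition.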

A short description of assay [2]: Confirmation and Secondary Assay for Modulators of Hemoglobin Beta Chain Splicing at IVS2 654 locus (AID 910).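 Note: HeLa cells stably carrying EGFP split by mutant beta-globin IVS2-654 intron; % of control where 0% means no effect.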 In a few lines:
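HeLa cells stably expressing EGFP interrupted by β-globin IVS2-654 intron, seeded overnight in Opti-MEM/2% FCS, then treated 2 days at 37 °C. Restored splicing read as total peak GFP intensity per well by laser scanning cytometry (488 nm excitation, 500–520 nm emission); 500 nM antisense PNA as control.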

Assay [3] in a line: Confirmation and Secondary Assay for Modulators of Hemoglobin Beta Chain Splicing at IVS2 705 locus (AID 930).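 Note: HeLa cells stably expressing the EGFP-705 splicing reporter; GFP fluorescence per well restored by corrected splicing of the IVS2-705 intron in EGFP; % of control where 0% means no effect.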 In a few lines: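 Per-well GFP, captured at 1 x 8 µm resolution with 488 nm excitation, served as the read-out for HeLa EGFP-705 cells incubated 2 days with test compound versus DMSO.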
A short description of assay [4]: qHTS Assay for Lipid Storage Modulators (AID 1519; calls by dose curve; for activity change, negative = inhibition: % is set by controls: 0 for no effect and ±100 for the full control effect). As to conditions: Drosophila S3 cells, BODIPY lipid droplet/cell ratio, laser cytometry, cells loaded with oleic acid; for activity change, negative = inhibition: at 57.5 µM (top of the series). In a few lines: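 Cells seeded at 5,000 per well were treated with compounds over a concentration series and loaded with oleic acid (400 uM, as added). Lipid droplet fluorescence (488 nm excitation, 500-530 nm channel) was read by laser-scanning cytometry and normalized to 20 uM Triacsin C.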

For assay [5], the target named is Ubiquitin carboxyl-terminal hydrolase 1 (Homo sapiens) (UniProt O94782). Put plainly: Inhibitors of USP1/UAF1: Pilot qHTS (AID 504865).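 For activity change, negative = inhibition: rhodamine fluorescence freed from ubiquitin-rhodamine substrate followed over time; top concentration of the series differs between compounds; % is set by controls: 0 for no effect and ±100 for the full control effect.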 Note: nearly all actives have a fitted effect of over 35% in size. Note: potency is the fitted concentration of half-maximal effect. The procedure, abridged:
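USP1/UAF1 complex (1nM) preincubated with compound 15 min at room temperature, then Ub-Rho substrate (150nM final) added. Fluorescence read kinetically at 480/540 nm, 6 reads every 60 seconds. Buffer: 50mM HEPES pH 7.8, 0.5mM EDTA, 0.1 mg/ml BSA, 1mM TCEP, 0.01% Tween-20.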

Assay [6] has as its target Cytochrome P450 3A4 (Homo sapiens) (UniProt P08684). As to the kind of experiment: qHTS Assay for Activators of Cytochrome P450 3A4 (AID 885). Note: nearly all actives have a fitted effect of over 65% in size. The procedure, abridged: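 Quantitative HTS format: compounds preincubated with 20nM human CYP3A4 and Luciferin-PPXE substrate at KM, reaction started by NADPH regeneration, stopped after 60 min, luciferase luminescence read 20 min later.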
For orientation: In qHTS, concentration-response curves come from the screen itself.

The target of assay [7] is Peroxisome proliferator-activated receptor alpha (Homo sapiens) (UniProt Q07869). Put plainly: qHTS assay for small molecule agonists of the peroxisome proliferator-activated receptor alpha (PPARalpha) signaling pathway (AID 651778). Note: % of control where 0% means no effect. The settings on record: PathHunter PPARalpha complementation, chemiluminescence, 6 h; stronger effect = higher value. The procedure, abridged:
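Enzyme-fragment complementation assay in which ligand-bound PPARalpha translocates and forms an active enzyme that generates chemiluminescence. Cells were plated overnight, exposed to compound for 6 hr at 37 C, and then given detection reagent for 60 min at room temperature.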

Assay [8] can be described thus: qHTS assay for cell viability of HEK293 cells (AID 743288). Note: % is set by controls: 0 for no effect and ±100 for the full control effect; nearly all actives have a fitted effect of over 50% in size. The settings on record: ATP luminescence (CellTiter-Glo), 18 h; max response: stronger effect = lower value. In a few lines:
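Parental HEK293 cells were seeded at 2,000 cells/well, rested at least 5 h at 37 C, then exposed to compounds in DMSO for 18 h at 37 C. Viability was read as ATP-dependent luciferase luminescence after 30 min at room temperature.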

Where [9] appears, read: measured here: cell count channel max response.
Setting [10] is: measured here: lipid channel max response.

Chain of Cytochrome P450 3A4 (Homo sapiens) (P08684 whole entry, looked up): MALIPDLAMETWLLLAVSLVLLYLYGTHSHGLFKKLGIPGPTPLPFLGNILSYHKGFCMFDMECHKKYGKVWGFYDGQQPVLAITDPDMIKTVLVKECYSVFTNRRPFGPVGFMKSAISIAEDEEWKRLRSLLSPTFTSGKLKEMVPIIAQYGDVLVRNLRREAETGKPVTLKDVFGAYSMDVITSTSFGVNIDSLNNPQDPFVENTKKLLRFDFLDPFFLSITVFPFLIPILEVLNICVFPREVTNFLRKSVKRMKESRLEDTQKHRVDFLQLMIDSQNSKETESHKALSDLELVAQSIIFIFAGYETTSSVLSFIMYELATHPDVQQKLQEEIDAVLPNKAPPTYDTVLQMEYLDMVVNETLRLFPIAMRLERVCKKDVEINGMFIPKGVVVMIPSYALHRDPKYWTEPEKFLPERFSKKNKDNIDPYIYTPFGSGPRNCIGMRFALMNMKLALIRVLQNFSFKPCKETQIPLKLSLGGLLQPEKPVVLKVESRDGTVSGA
Chain of Ubiquitin carboxyl-terminal hydrolase 1 (Homo sapiens) (O94782 whole entry, looked up): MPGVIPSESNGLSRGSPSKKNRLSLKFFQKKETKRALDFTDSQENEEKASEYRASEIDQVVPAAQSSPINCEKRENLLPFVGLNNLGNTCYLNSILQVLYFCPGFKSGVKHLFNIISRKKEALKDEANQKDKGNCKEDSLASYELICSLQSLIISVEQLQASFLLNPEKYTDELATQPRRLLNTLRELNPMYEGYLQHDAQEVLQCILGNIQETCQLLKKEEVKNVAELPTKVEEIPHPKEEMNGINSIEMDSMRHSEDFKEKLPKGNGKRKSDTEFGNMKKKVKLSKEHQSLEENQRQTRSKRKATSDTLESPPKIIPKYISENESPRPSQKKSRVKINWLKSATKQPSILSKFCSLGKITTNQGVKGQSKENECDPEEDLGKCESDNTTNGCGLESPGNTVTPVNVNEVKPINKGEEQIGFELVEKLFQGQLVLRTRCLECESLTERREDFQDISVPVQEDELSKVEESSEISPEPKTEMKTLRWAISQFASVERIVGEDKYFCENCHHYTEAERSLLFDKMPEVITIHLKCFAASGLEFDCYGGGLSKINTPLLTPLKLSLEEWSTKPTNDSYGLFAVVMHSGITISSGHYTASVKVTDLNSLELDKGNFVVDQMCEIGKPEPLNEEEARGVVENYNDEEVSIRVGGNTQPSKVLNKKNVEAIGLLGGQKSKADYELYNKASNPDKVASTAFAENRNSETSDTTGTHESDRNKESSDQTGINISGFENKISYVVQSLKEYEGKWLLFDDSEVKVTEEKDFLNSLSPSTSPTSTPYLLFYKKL
Chain of Peroxisome proliferator-activated receptor alpha (Homo sapiens) (Q07869 whole entry, looked up, the tested form may be a part): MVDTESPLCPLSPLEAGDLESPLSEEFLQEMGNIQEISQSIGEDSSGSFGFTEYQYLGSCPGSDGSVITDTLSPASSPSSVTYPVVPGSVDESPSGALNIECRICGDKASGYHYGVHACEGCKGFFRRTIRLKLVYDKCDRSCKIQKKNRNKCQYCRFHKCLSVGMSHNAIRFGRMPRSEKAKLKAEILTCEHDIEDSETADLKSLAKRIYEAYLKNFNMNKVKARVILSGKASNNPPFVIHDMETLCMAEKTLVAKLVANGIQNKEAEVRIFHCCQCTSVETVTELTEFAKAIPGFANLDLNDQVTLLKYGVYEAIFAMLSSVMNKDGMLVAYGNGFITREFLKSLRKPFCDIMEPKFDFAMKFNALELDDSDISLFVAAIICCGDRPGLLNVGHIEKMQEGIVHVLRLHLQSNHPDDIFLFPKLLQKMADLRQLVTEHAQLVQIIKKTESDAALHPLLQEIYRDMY

Take `NC(CO)Cc1ccccc1` (stereo not drawn): the Potency entry in assay [1], in assay [2], in assay [3] and in assay [5] was “inactive” throughout. Further, in assay [4], the activity change, negative = inhibition was 8.6% (inactive). The figures for the max response in assay [4] (setting [9]) and in assay [4] (setting [10]) were 17.3% and 29%, respectively.
With `COc1cc2c(cc1OC)[C@@H]1C(=O)c3ccc(O)c(CC=C(C)C)c3OC1CO2` (stereo partly drawn), the Potency entry in assay [1], in assay [2], in assay [3] and in assay [5] was “inactive” throughout. For the same compound, in assay [4], the activity change, negative = inhibition is 7.74% (inactive). The max response was found to be 14.6% in assay [4] (setting [9]) and 25.6% in assay [4] (setting [10]).
With `N#C/C(=C\c1cccc(O)c1)C(=O)O`, the Potency entry in assay [1], in assay [2], in assay [3] and in assay [5] was “inactive” throughout. Moreover, the activity change, negative = inhibition in assay [4] is 5.07% (inactive). The values for the max response in assay [4] (setting [9]) and in assay [4] (setting [10]) were 0.883% and 7.48%, respectively.
On to `O=C1NC(=O)C(=O)C(=O)N1`, for which the Potency result in assay [1], in assay [2] and in assay [3] was “inactive” throughout. The activity change, negative = inhibition in assay [4] is 2.7% (inactive). The results for the max response in assay [4] (setting [9]) and in assay [4] (setting [10]) were 15% and 19.9%, respectively. Besides, the Potency in assay [5] was 89.1 µM (active).
As for `CCN1C[C@]2(COC)C(O)C[C@H](OC)[C@@]34C5C[C@]6(O)C(OC)C(O)[C@](OC(C)=O)(C5C6OC(=O)c5ccccc5)C(C(OC)C23)C14` (stereo partly drawn), the Potency result in assay [1], in assay [2], in assay [3] and in assay [5] was “inactive” each time. The activity change, negative = inhibition in assay [4] is 4.84% (inactive). Besides, the max response is 13.6% in assay [4] (setting [9]) and 24% in assay [4] (setting [10]).
As for `NC(=O)c1ccc(N)nc1`, the Potency result in assay [1], in assay [2], in assay [3] and in assay [5] was “inactive” each time. In addition, the activity change, negative = inhibition in assay [4] was 2.67% (inactive). The max response is 16.6% in assay [4] (setting [9]) and 22.3% in assay [4] (setting [10]).
Turning to `CC(C)(C)C(=O)C(Oc1ccc(Cl)cc1)n1cncn1` (stereo not drawn), the Potency result in assay [6], in assay [2], in assay [3] and in assay [5] was “inactive” in each case. The activity change, negative = inhibition in assay [4] is 7.2% (inactive). The max response in assay [4] (setting [9]) is 5.9%; in assay [4] (setting [10]), 16.7%; in assay [7], 1.14% (inactive) and -0.0791% (inactive); in assay [8] it was -10.8% (inactive) and -21.2% (inactive).
Turning to `CC(=O)OC1CC[C@]2(C)C(CCC3C2CC[C@]2(C)C(C4=CC(=O)OC4)C(OC(C)=O)CC32O)C1` (stereo partly drawn), the Potency entry in assay [1], in assay [2], in assay [3] and in assay [5] was “inactive” each time. Also, in assay [4], the activity change, negative = inhibition was 6.45% (inactive). Besides, the max response in assay [4] (setting [9]) was found to be 1.24%; in assay [4] (setting [10]) it was 14.6%.
With `CC(N)[C@@H](O)c1ccccc1` (stereo partly drawn), the Potency entry in assay [1], in assay [2], in assay [3] and in assay [5] was “inactive” throughout. Besides, the activity change, negative = inhibition in assay [4] is 6.04% (inactive). Besides, the max response in assay [4] (setting [9]) is 11.6%; in assay [4] (setting [10]), 28.2%.
On to `CC1(C)C(O)CC(O)[C@]2(C)C1CC(=O)[C@]1(C)C2CC[C@@]2(C)C(c3ccoc3)OC(=O)C3OC321` (stereo partly drawn), for which the Potency in assay [1] is 6.31 µM (active). Moreover, the Potency result in assay [6], in assay [3] and in assay [5] was “inactive” throughout. The activity change, negative = inhibition in assay [4] was -5.65% (inactive). The max response in assay [4] (setting [9]) is 17%; in assay [4] (setting [10]), 11.8%.
As to `C[C@]12CCC(=O)C=C1CCc1ccc(O)cc12`, the Potency in assay [1] is 25.1 µM (active). Further, the Potency entry in assay [6], in assay [2], in assay [3] and in assay [5] was “inactive” each time. Moreover, in assay [4], the activity change, negative = inhibition is -0.872% (inactive). Also, the max response in assay [4] (setting [9]) is -10.5%; in assay [4] (setting [10]) it was -4.41%.
In the case of `CN1C2CC(OC(=O)C(CO)c3ccccc3)CC1C(O)C2` (stereo not drawn), the Potency entry in assay [1], in assay [2], in assay [3] and in assay [5] was “inactive” throughout. In addition, the activity change, negative = inhibition in assay [4] is 5.64% (inactive). For the same compound, the max response in assay [4] (setting [9]) amounted to 7.52%; in assay [4] (setting [10]), 14.4%.
As to `CNC(Cc1c[nH]c2ccccc12)C(=O)O` (stereo not drawn), the Potency result in assay [1], in assay [2], in assay [3] and in assay [5] was “inactive” each time. Besides, in assay [4], the activity change, negative = inhibition is 4.43% (inactive). For the same compound, the max response in assay [4] (setting [9]) worked out at 11.7%; in assay [4] (setting [10]), 20.5%.
For `CC1O[C@@H](OC2CC[C@@]3(C=O)C4CC[C@]5(C)C(C6=CC(=O)OC6)CC[C@@]5(O)C4CC[C@]3(O)C2)C(O)C(O)C1O` (stereo partly drawn), the Potency result in assay [1], in assay [2], in assay [3] and in assay [5] was “inactive” throughout. In addition, the activity change, negative = inhibition in assay [4] was 2.77% (inactive). Further, the max response is -0.564% in assay [4] (setting [9]) and 4.22% in assay [4] (setting [10]).
For `CCC12C=CCN3CCC4(c5ccc(OC)cc5N(C)C4[C@@](O)(C(=O)OC)C1OC(C)=O)C32` (stereo partly drawn), the Potency result in assay [6], in assay [2], in assay [3] and in assay [5] was “inactive” each time. In assay [4], the activity change, negative = inhibition was 1.88% (inactive). Besides, the values for the max response in assay [4] (setting [9]) and in assay [4] (setting [10]) were 13.3% and 25%, respectively.
